Compound activity (PubChem BioAssay)
Shown are actives, neighbours in structure and some others; about 3.4% of the full set was active somewhere.
MEKK3 PB1 HTS: modulators of MEKK3-MEK5 PB1 binding, primary screen, biochemical, wildtype MEKK3, multiplex bead flow cytometry, Alexa488-MEK5; bead-based flow cytometry, Alexa488-MEK5 binding to MEKK3; actives lie on both sides; 0 = blocked by unlabeled MEK5, 100 = vehicle; binding response (% of control), % at 10 µM; 290,000 compounds, 1.4% hits;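 active = binding response more than 3 SD above or below the average of its plate-row segment, actives on both sides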;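 note: Alexa488 bead fluorescence after subtracting the streptavidin-only scavenger bead signal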
Target sequence (Q99759 whole entry, looked up): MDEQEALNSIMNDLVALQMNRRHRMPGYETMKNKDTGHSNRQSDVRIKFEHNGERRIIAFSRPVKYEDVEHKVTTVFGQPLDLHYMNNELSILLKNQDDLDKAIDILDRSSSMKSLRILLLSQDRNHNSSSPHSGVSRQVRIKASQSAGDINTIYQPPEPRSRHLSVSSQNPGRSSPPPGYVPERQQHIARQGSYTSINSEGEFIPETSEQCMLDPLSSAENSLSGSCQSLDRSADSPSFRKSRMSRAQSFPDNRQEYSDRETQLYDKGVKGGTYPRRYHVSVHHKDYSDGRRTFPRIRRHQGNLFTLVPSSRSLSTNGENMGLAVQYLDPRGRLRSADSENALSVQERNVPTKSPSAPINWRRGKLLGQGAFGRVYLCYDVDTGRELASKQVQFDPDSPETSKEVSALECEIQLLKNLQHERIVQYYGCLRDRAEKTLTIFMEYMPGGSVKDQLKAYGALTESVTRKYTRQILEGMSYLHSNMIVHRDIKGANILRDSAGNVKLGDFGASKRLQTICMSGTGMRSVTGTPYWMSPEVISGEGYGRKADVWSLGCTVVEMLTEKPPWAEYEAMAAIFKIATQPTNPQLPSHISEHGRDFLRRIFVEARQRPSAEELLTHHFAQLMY
ANO1 block: TMEM16A chloride channel inhibitors, primary screen, cell-based, HTS; HEK293 TMEM16A/YFP iodide influx fluorescence, ionomycin; normalized B-score (activity score, 25-100; higher = stronger inhibition) at 10 µM; 310,000 compounds, 1.2% hits; AID 588511, 2011;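 active = ratio plate-corrected score three or more library SD toward inhibition, starting fluorescence score within five deviations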;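 note: score derived from kinetic fluorescence span divided by baseline fluorescence per well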
MEKK2 mut-MEK5: MEK5 binding signal on mutant MEKK2 PB1, primary screen, biochemical, multiplex bead flow cytometry, Alexa488-MEK5. AID 1530, 2009. percent response, % at 10 µM. Alexa488-MEK5 binding to MEKK2 mutant. 290,000 compounds, 0.35% hits; in the data active = percent response above about 24%, passing the limit was not always enough
MEKK2 WT-MEK5: modulators of MEK5 binding to wildtype MEKK2, primary screen, biochemical, multiplex bead flow cytometry, Alexa488-MEK5; Mitogen-activated protein kinase kinase kinase 2 (Homo sapiens), Q9Y2U5; Alexa488-MEK5 binding to MEKK2 WT; actives lie on both sides; binding response (% of control), % at 10 µM; 290,000 compounds, 1.1% hits; AID 1531, 2009; in the data active = binding response below about 67% or above about 130%
NTR1 agonist: agonists of human NTR1, primary screen, imaging, U2OS cells, beta-arrestin-GFP, high content; Neurotensin receptor type 1 (Homo sapiens), P30989; NTR1-U2OS beta-arrestin-GFP spot imaging, agonist mode; activation, % at 20 µM; 330,000 compounds, 0.17% hits;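 active = activation at or above 40% of the spot to cytoplasm intensity ratio, with at least 20 cells analyzed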;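 note: 0% = DMSO without peptide and 100% = 100 nM NTR1 peptide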
ANO1 activ: TMEM16A chloride channel activators or potentiators, primary screen, cell-based, HTS; Anoctamin-1 (Mus musculus), Q8BHY3; HEK293 TMEM16A/YFP-H148Q/I152L, iodide quench fluorescence; stronger effect = lower value; B-score at 10 µM; 340,000 compounds, 0.3% hits; AID 623877, 2012;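 active = fluorescence-ratio B-score plate-corrected deviation score at least 3 library SD below zero, with starting fluorescence score within 5 deviations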;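 note: channel opened by trigger with iodide after compound preincubation; score built on the fluorescence ratio of max minus min over baseline; more negative score means more quench and so TMEM16A activation or potentiation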
TMEM16A reconf: TMEM16A chloride channel inhibitors, confirmation, cell-based, re-confirmation. 2,300 compounds, 39% hits. shares compounds with ANO1 block. HEK293 TMEM16A/YFP-H148Q, iodide quench fluorescence; ionomycin added to raise cell calcium. inhibition, % at 10 µM;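 active = mean duplicate percent inhibition, scaled so buffer wells are 0 and the reference blocker 100, over three buffer SD above buffer mean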
HEK293 Ca mobil: calcium mobilization in TMEM16A/YFP HEK293 cells, confirmation, counter-screen for TMEM16A inhibitor project; Fluo4 calcium mobilization; shares compounds with ANO1 block; AID 652231, 2013; 2,300 compounds, 2% hits; calcium response (% of ionomycin), % at 10 µM;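 active = duplicate-averaged calcium signal over 20% of the ionomycin maximum, relative to buffer baseline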;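 note: each well's signal is peak minus trough fluorescence divided by its pre-addition baseline; 0% = buffer wells and 100% = ionomycin wells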
Parental YFP cnt: iodide YFP quench changes in parental YFP-HEK293, counter-screen for TMEM16A inhibitor project, cell-based. ionomycin. shares compounds with ANO1 block. 2,300 tested, under 10 active. YFP ratio F(max-min)/F0 at 10 µM;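 active = yellow fluorescent protein signal ratio exceeding the buffer control mean by over 5 SD of those controls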;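 note: ratio is mean of duplicate wells from kinetic YFP trace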
ClC-1 rat inh: ClC-1 chloride channel inhibition, selectivity assay for TMEM16A inhibitor project, cell-based, voltage-dependent ClC-1. ratio percent, % at 10 µM. CHO ClC-1-YFP, iodide influx fluorescence quench; iodide control reads 0, buffer control 100. AID 652236, 2013. 2,300 tested, under 10 active. shares compounds with ANO1 block;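 active = duplicate-mean ratio percent above the mean of iodide-only control wells, which defines zero, plus 5 of their SD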;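 note: higher percent means stronger block of ClC-1 iodide influx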
* = called active by the depositor; i = inactive; nt = no result shown.

SMILES	MEKK3 PB1 HTS	ANO1 block	MEKK2 mut-MEK5	MEKK2 WT-MEK5	NTR1 agonist	ANO1 activ	TMEM16A reconf	HEK293 Ca mobil	Parental YFP cnt	ClC-1 rat inh
CCOc1ccc(OCC)c(NS(=O)(=O)c2ccc3c(c2)n(C)c(=O)c(=O)n3C)c1	97	i	-3	96	-1	i	nt	nt	nt	nt
CCC(=O)OC1(C)C(=O)C2=COC(c3ccc(OC)cc3)=CC2=C(Br)C1=O (stereo unspecified)	93	i	-2	99	-1	i	nt	nt	nt	nt
C=CCn1c(SCC(=O)NC(=O)Cc2ccccc2)nnc1-c1ccccc1F	nt	nt	nt	nt	0	i	nt	nt	nt	nt
COc1cccc(-n2c(=O)c3c(C)c(C(=O)N(C)C)sc3n(CC(=O)NCC3CCCO3)c2=O)c1 (stereo unspecified)	71	i	-12	81	-1	i	nt	nt	nt	nt
O=C(Nc1nc(-c2ccc(F)c(F)c2)cs1)c1ccc(OCC2CCCO2)cc1 (stereo unspecified)	100	25*	9	99	2	i	i	i	-1.2	-7
CSc1nc2ccc(NS(=O)(=O)c3ccc4c(c3)OCCO4)cc2s1	103	100*	0	98	1	i	18%*	i	-0.93	-16
CC1CN(c2nnc(-c3ccccc3)c3ccccc23)CC(C)O1 (stereo unspecified)	98	i	-6	94	0	i	nt	nt	nt	nt
O=C(c1ccccc1)N1CCN=C1SCc1ccc([N+](=O)[O-])cc1	99	i	11	108	-1	i	nt	nt	nt	nt
COc1cccc(/C=C2/CN(C)CC3=C2OC(N)=C(C#N)C3c2cccc(OC)c2)c1 (stereo unspecified)	104	i	4	103	0	i	i	i	-1.2	-10
Oc1ccc(NCc2cccc(OCc3ccccc3)c2)cc1	104	25*	1	104	0	i	i	26%*	-1	-1
CC(C)CCN1C(=O)c2ccc(C(=O)Nc3ccccc3C(=O)O)cc2C1=O	102	25*	2	106	0	i	i	i	-1.1	-9
CC(C)(C)c1cc(Cl)ccc1OCCOCCN1CCCC1	102	i	10	124	1	i	nt	nt	nt	nt
CCOC(=O)c1cnc2c(C#N)c(C)nn2c1-c1ccccc1	100	i	0	99	1	i	nt	nt	nt	nt
CCOC(=O)c1sc(NC(=O)c2cc(-c3ccc(C)cc3)nc3ccccc23)c(C#N)c1C	99	i	-1	95	13	i	nt	nt	nt	nt
CCC(CC)C(=O)Nc1ccc(-c2cn3cccnc3n2)cc1	101	i	3	100	-1	i	nt	nt	nt	nt
C=CCn1c(SCC(=O)NC(C)(C)C)nnc1-c1ccccc1O	104	100*	1	111	0	i	i	i	-0.79	-6
COc1ccc(C2CC(=O)c3c(C)nc(N4CCN(Cc5ccccc5)CC4)nc3C2)cc1OC (stereo unspecified)	100	100*	1	106	6	i	26%*	i	-0.91	-14
CCC(C)Sc1ccc([C@@H]2[C@H]3C(=O)N(CC)C(=O)[C@H]3[C@]3(C(=O)OC)CCCCN23)cc1 (stereo partly specified)	nt	i	nt	nt	-3	i	28%*	i	-0.71	13
O=C(COC(=O)c1c(Cl)ccc(Cl)c1Cl)NC(=O)NCc1ccccc1	98	i	0	103	14	i	nt	nt	nt	nt
O=S(=O)(Nc1nc2ccccc2nc1Cl)c1cccc(C(F)(F)F)c1	99	25*	4	99	1	i	21%*	i	-1.1	-10
COc1ccc(S(=O)(=O)NCc2ccc(C(=O)N3CCc4ccccc4C3)cc2)cc1	97	i	-2	95	3	i	nt	nt	nt	nt
Cc1ccc(C)c(NC(=O)C(=O)NCCCN2CCOCC2)c1	101	i	-5	96	-1	i	nt	nt	nt	nt
COc1cc(/C=C2\SC(=N)N(c3ccc(F)cc3)C2=O)ccc1O	100	i	1	102	-1	i	nt	nt	nt	nt
Cc1ccc(N2C(=O)/C(=C\c3ccco3)SC2=S)cc1	102	100*	-1	92	-1	i	i	i	-1.1	-13
N#CC1(Cc2ccccc2Cl)c2ccccc2C=CN1C(=O)c1ccccc1 (stereo unspecified)	nt	25*	nt	nt	3	i	i	i	-1.2	-9
SMILES	MEKK3 PB1 HTS	ANO1 block	MEKK2 mut-MEK5	MEKK2 WT-MEK5	NTR1 agonist	ANO1 activ	TMEM16A reconf	HEK293 Ca mobil	Parental YFP cnt	ClC-1 rat inh
O=C(O)CCCCCN1C(=O)/C(=C/c2cn(-c3ccccc3)nc2-c2cccs2)SC1=S	nt	nt	nt	nt	nt	i	nt	nt	nt	nt
C[C@H](CO)N1C[C@H](C)[C@@H](CN(C)Cc2ccc(Cl)c(Cl)c2)Oc2c(NS(=O)(=O)c3ccc(F)cc3)cccc2C1=O	nt	nt	nt	nt	4	i	nt	nt	nt	nt
COc1ccc(-c2csc(N(CCCN(C)C)C(=O)c3ccc(C)cc3)n2)cc1	99	i	10	127	2	i	nt	nt	nt	nt
Cc1nnc(SCC(=O)Nc2nc(-c3ccccc3)cs2)n1N	108	100*	4	111	0	i	i	i	-1	-10
COC(=O)C1CCN(S(=O)(=O)c2ccc(OC)cc2)CC1	103	100*	2	103	-3	i	i	i	-1.2	-10
CCN=C(NS(=O)(=O)c1ccc(Br)cc1)c1ccc(Cl)cc1	104	i	6	103	0	i	nt	nt	nt	nt
Cc1ccc(C(=O)N/N=C/c2cn(Cc3ccccc3)c3ccccc23)cn1	70	25*	-27	71	4	i	i	i	-1.2	-13
CCOC(=O)c1csc(Nc2nc3ccc(F)cc3s2)n1	nt	100*	nt	nt	6	i	i	i	-1	-15
